About 2,000 (36%) of roughly 5,500 compounds were called active. Inconclusive results (about 18%) are left out. No stated cut-off is given here; in the data, active means normalized growth mostly below about 0.91 (no sharp cut-off); inconclusive means no clear call, values can overlap the other calls; inactive means mostly above about 0.92. Some of the results follow.
Assay: chemical genetic growth profiling, strain panel (AID 1159580);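 further: tested at 20 µM; growth read once vehicle control cultures reached saturation at 30 °C; 1 = growth at the plate median or of vehicle wells; lower values mean less growth of the strain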
Details: S. cerevisiae deletion strains, growth OD

Measured: normalized growth

CCCOc1ccccc1-c1nc2n[nH]nc2c(=O)[nH]1
inactive: locus YAL013W, strain DEP1, hits give low values 0.99 | locus YAL021C, strain ccr4, hits give low values 0.965 | locus YAL026C, strain drs2, hits give low values 1.02 | locus YAL030W, strain snc1, hits give low values 0.995 | locus YAL040C, strain CLN3, hits give low values 1.05 | locus YBL061C, strain skt5, hits give low values 1 | locus YBR009C, strain hhf1, hits give low values 1.03 | locus YBR021W, strain FUR4, hits give low values 0.996 | locus YBR023C, strain chs3, hits give low values 1 | locus YBR171W, strain sec66, hits give low values 1.01 | locus YBR229C, strain ROT2, hits give low values 1 | locus YBR231C, strain swc5, hits give low values 1.02 | locus YBR279W, strain paf1, hits give low values 1.01 | locus YCL011C, strain gbp2, hits give low values 1.01 | locus YCL016C, strain dcc1, hits give low values 1.01 | locus YCL029C, strain bik1, hits give low values 1.01 | locus YCL061C, strain MRC1 (second series), hits give low values 0.993 | locus YCL061C, strain MRC1, hits give low values 1 | locus YCL069W, strain vba3, hits give low values 0.992 | locus YCR088W, strain abp1, hits give low values 1 | locus YDL005C, strain med2, hits give low values 1 | locus YDL035C, strain GPR1, hits give low values 1.02 | locus YDL040C, strain nat1, hits give low values 0.991 | locus YDL074C, strain BRE1, hits give low values 1.01 | locus YDL101C, strain DUN1, hits give low values 1.01 | locus YDL134C, strain PPH21, hits give low values 1.01 | locus YDL185W, strain tfp1, hits give low values 1.01 | locus YDL192W, strain arf1, hits give low values 1.01 | locus YDR001C, strain nth1, hits give low values 0.998 | locus YDR069C, strain doa4, hits give low values 1.02 | locus YDR101C, strain arx1, hits give low values 1 | locus YDR137W, strain rgp1, hits give low values 1 | locus YDR159W, strain sac3, hits give low values 1.03 | locus YDR162C, strain NBP2, hits give low values 1.01 | locus YDR195W, strain ref2 1.04 | locus YDR297W, strain sur2, hits give low values 1 | locus YDR318W, strain mcm21, hits give low values 1.01 | locus YDR334W, strain swr1, hits give low values 1.01 | locus YDR335W, strain msn5, hits give low values 1 | locus YDR363W, strain ESC2, hits give low values 0.985 | locus YDR388W, hits give low values 1.02 | locus YDR392W, strain spt3, hits give low values 0.956 | locus YDR502C, strain sam2, hits give low values 1.01 | locus YEL003W, strain gim4, hits give low values 1.01 | locus YEL037C, strain rad23, hits give low values 0.998 | locus YEL061C, strain CIN8 (second series), hits give low values 1 | locus YEL061C, strain CIN8, hits give low values 1.01 | locus YER002W, strain NOP16, hits give low values 1.01 | locus YER015W, strain faa2, hits give low values 1.01 | locus YER016W, strain bim1, hits give low values 1.01 | locus YER110C, hits give low values 1.01 | locus YER111C, strain swi4, hits give low values 1.01 | locus YER155C, strain BEM2 (second series), hits give low values 1.05 | locus YER155C, strain BEM2, hits give low values 1 | locus YER167W, strain BCK2, hits give low values 1.01 | locus YFR010W, strain ubp6, hits give low values 1.01 | locus YGL078C, strain dbp3, hits give low values 1.01 | locus YGL086W, strain mad1, hits give low values 1 | locus YGL167C, strain pmr1, hits give low values 1.01 | locus YGL173C, strain kem1, hits give low values 1.01 | locus YGL227W, strain vid30, hits give low values 1.01 | locus YGL240W, strain doc1, hits give low values 1.05 | locus YGL248W, strain PDE1, hits give low values 0.981 | locus YGL253W, strain hxk2, hits give low values 1.01 | locus YGR078C, strain PAC10, hits give low values 1.01 | locus YGR135W, strain pre9, hits give low values 1.01 | locus YGR229C, strain SMI1, hits give low values 1.01 | locus YGR252W, strain gcn5, hits give low values 1.03 | locus YHR013C, strain ard1, hits give low values 0.978 | locus YHR027C, strain rpn1, hits give low values 1 | locus YHR030C, strain SLT2, hits give low values 1 | locus YHR079C, strain IRE1 (second series), hits give low values 1.01 | locus YHR094C, strain hxt1, hits give low values 1.02 | locus YHR129C, strain ARP1, hits give low values 1 | locus YHR142W, strain chs7, hits give low values 0.953 | locus YHR200W, strain rpn10, hits give low values 1.01 | locus YIL066C, strain RNR3, hits give low values 1 | locus YIL073C, strain SPO22, hits give low values 1.08 | locus YIL125W, strain kgd1, hits give low values 1 | locus YIR030C, strain dcg1, hits give low values 1.01 | locus YJL092W, strain hpr5, hits give low values 1 | locus YJL095W, strain BCK1 (second series), hits give low values 1.01 | locus YJL095W, strain BCK1, hits give low values 0.994 | locus YJL115W, strain asf1, hits give low values 1 | locus YJL129C, strain trk1, hits give low values 0.992 | locus YJL134W, strain LCB3, hits give low values 1.01 | locus YJL154C, strain vps35, hits give low values 0.999 | locus YJL164C, strain tpk1, hits give low values 0.987 | locus YJL166W, strain qcr8, hits give low values 1.01 | locus YJL168C, strain set2, hits give low values 1.01

Source: PubChem BioAssay AID1159580 (chemical genetic matrix, 2015)
